From the supplement of paper PMC7156485
Values joined by “and” are separate entries in the source; they are usually repeats but may differ in a detail not shown here. Equal entries are not always repeated. ± gives the standard deviation of the averaged measurements.

System: HCC1569
Assay: cell number relative to DMSO (% of DMSO); higher = more cells (less growth inhibition / toxicity)
Conditions: concentration: 10 µM; 24 h
Outline: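 Cell number or H1.0 nuclear intensity appears as percent of the plate control, based on the median of replicates. Measurements came from HCC1569 and TDF cells exposed in triplicate to compounds at 10 µM for 24 h at 37 °C, then imaged in six fields per well at ×10. Positional effects were smoothed out of HCC1569 values.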
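Also: TDF denotes transformed human dermal fibroblasts of mesenchymal origin.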

OCC1=CC(O)C2C=COC(OC3OC(CO)C(O)C(O)C3O)C12 (stereo not given) [Aucubin] was tested. Which cell number did it give?
The cell number was 99.6.

How did the cell number turn out when CN(C)CC=C(c1ccc(Br)cc1)c1cccnc1.Cl.Cl [Zimelidine dihydrochloride] was run?
The cell number was 99.

How did the cell number turn out when COc1ccc(/C=C\c2cc(OC)c(OC)c(OC)c2)cc1OP(=O)([O-])[O-].[Na+].[Na+] was run?
The cell number was 57.8.

With COc1cc(C(=O)c2ccc3ncccc3c2)cc(OC)c1OC [quinolin-6-yl(3,4,5-trimethoxyphenyl)methanone] as the compound, how does the cell number read?
Its cell number is 59.6.

With CC(C)NCC(O)c1ccc(NS(C)(=O)=O)cc1.Cl (stereo not given) [Sotalol.HCl] as the compound, how does the cell number read?
The cell number was 102.

How did the cell number turn out when CC12CCC3c4ccc(O)cc4CC(CCCCCCCCCS(=O)CCCC(F)(F)C(F)(F)F)C3C1CCC2O (stereo not given) [Fulvestrant] was run?
The cell number was 94.7.

Cc1ncc([N+](=O)[O-])n1CC(C)O (stereo not given) [Secnidazole] was tested. Which cell number did it give?
Its cell number is 102.

For COc1ccc(-c2cc(C(O)C3CCCCN3)c3ccccc3n2)cc1.Cl.Cl (stereo not given), which cell number is on record?
Its cell number is 68.2.

With COC(=O)Nc1nc2ccc(C(=O)c3ccc(F)cc3)cc2[nH]1 [Flubendazole] as the compound, how does the cell number read?
Its cell number is 65.9.

COc1cc(-c2ccc(=O)[nH]n2)ccc1OC(F)F [Zardaverine] was tested. Which cell number did it give?
The cell number was 106 ± 5.7.

With O=C(CO)N1CCC(c2[nH]nc(-c3ccc(Cl)cc3)c2-c2ccncn2)CC1 as the compound, how does the cell number read?
The cell number was 93.2.

How did the cell number turn out when CN(C)c1nc(N)c(C(=O)N=C(N)N)nc1Cl.Cl [5-(N,N-Dimethyl)amiloride hydrochloride] was run?
Its cell number is 99.9.

Which cell number does the source give for CSCC[C@@H](C=O)NC(=O)[C@H](CC(C)C)NC(=O)[C@H](CC(C)C)NC(C)=O here?
The cell number was 99.2.

With O=S(=O)(NCCNCC=Cc1ccc(Br)cc1)c1cccc2cnccc12 as the compound, how does the cell number read?
The cell number was 92.1 and 91.5.

For CCN(CC)CCNC(=O)c1ccc(N)cc1.Cl [Procainamide.HCl], which cell number is on record?
Its cell number is 108.

With CC(C)n1c(C=CC(O)CC(O)CC(=O)O)c(-c2ccc(F)cc2)c2ccccc21 (stereo not given) [Fluvastatin] as the compound, how does the cell number read?
Its cell number is 96.3.

With CC(=O)OC1(C(C)=O)CCC2C3C=C(Cl)C4=CC(=O)C5CC5C4(C)C3CCC21C (stereo not given) [Cyproterone acetate] as the compound, how does the cell number read?
The cell number was 91.8.

For CCCCCCCCCCCCCCCCn1cc[n+](Cc2ccccc2)c1C.[I-] [eEF-2 Kinase Inhibitor, NH125], which cell number is on record?
The cell number was 36.6.

Which cell number does the source give for CC(C)(C)c1nc2c3cc[nH]c(=O)c3c3cc(F)ccc3c2[nH]1 [JAK Inhibitor I] here?
Its cell number is 99.8.

Which cell number does the source give for COc1ccc(/C=C\c2cc(OC)c(OC)c(OC)c2)cc1O [2-methoxy-5-[(Z)-2-(3,4,5-trimethoxyphenyl)ethenyl]phenol] here?
Its cell number is 61.6.

Which cell number does the source give for CN1CCN(CCCN2c3ccccc3Sc3ccc(Cl)cc32)CC1.O=C(O)C=CC(=O)O.O=C(O)C=CC(=O)O [Prochlorperazine dimaleate] here?
The cell number was 83.7.

With CC(=O)NCCc1c[nH]c2ccc(O)cc12 [N-Acetyl-5-hydroxytryptamine] as the compound, how does the cell number read?
Its cell number is 101.

How did the cell number turn out when Nc1nc2ccc(Cl)cc2c2nc(-c3ccco3)nn12 was run?
Its cell number is 99.2.

O=C(C=Cc1ccc(O)c(O)c1)OC(Cc1ccc(O)c(O)c1)C(=O)O (stereo not given) [Rosmarinic acid] was tested. Which cell number did it give?
The cell number was 104 ± 2.8.

OCc1cc(C(O)CNCCCCCCOCCCCc2ccccc2)ccc1O (stereo not given) [Salmeterol] was tested. Which cell number did it give?
The cell number was 90.4.

CS(=O)(=O)Nc1ccc(-c2coc3cc(OCc4cccc(C(=O)O)c4)ccc3c2=O)cc1 was tested. Which cell number did it give?
Its cell number is 101.

Which cell number does the source give for COc1cc2c[n+](C)c3c4cc5c(cc4ccc3c2cc1OC)OCO5.[Cl-] here?
Its cell number is 85.3.

CC(=O)OC(C)C[N+](C)(C)C.[Cl-] (stereo not drawn) [Acetyl-beta-methylcholine chloride] was tested. Which cell number did it give?
The cell number was 110.

With COc1cccc(OC)c1OCCNCC1CSc2ccccc2O1.Cl (stereo not given) [Benoxathian hydrochloride] as the compound, how does the cell number read?
The cell number was 91.4.

With CCC(Sc1nnc2c(n1)[nH]c1ccccc12)C(=O)N1c2ccccc2Sc2ccccc21 (stereo not given) as the compound, how does the cell number read?
The cell number was 96.4.

For COc1cc(NS(=O)(=O)c2ccc(N)cc2)nc(OC)n1 [Sulfadimethoxine], which cell number is on record?
The cell number was 103.

How did the cell number turn out when Br.CN(C)CCCC1(c2ccc(F)cc2)OCc2cc(C#N)ccc21 (stereo not given) [Citalopram hydrobromide] was run?
Its cell number is 101.

For CN1c2ccccc2C(=O)N2CCc3c([nH]c4ccccc34)C21 (stereo not given) [Evodiamine], which cell number is on record?
Its cell number is 61.2.

For CCCCN1CCC(n2c(=O)[nH]c3ccccc32)CC1.O=C(O)C(=O)O [NS 521 oxalate], which cell number is on record?
The cell number was 98.

For COc1cc2c(CCNC(C)=O)c[nH]c2cc1Cl [6-Chloromelatonin], which cell number is on record?
Its cell number is 101.

With O=C1Cc2c([nH]c3ccc(Br)cc23)-c2ccccc2N1 [Kenpaullone] as the compound, how does the cell number read?
The cell number was 76.3 ± 6.3.

With O=C1CN2Cc3c(ccc(Cl)c3Cl)NC2=N1 [Anagrelide] as the compound, how does the cell number read?
The cell number was 103.

O=C(O)CNC(=O)C(CS)Cc1ccccc1 (racemic) [DL-Thiorphan] was tested. Which cell number did it give?
Its cell number is 105.

For CC(C)C[C@@H](C(=O)O)c1cc(-c2ccc(C(F)(F)F)cc2)cc(-c2ccc(C(F)(F)F)cc2)c1, which cell number is on record?
Its cell number is 98.7.

How did the cell number turn out when COC1(NC(=O)CSCC#N)C(=O)N2C(C(=O)[O-])=C(CSc3nnnn3C)CSC21.[Na+] (stereo not given) [Cefmetazole sodium] was run?
Its cell number is 101.
